“And” between values parts separate entries of the source, which are not always exact repeats. Equal values may be shown once. Where a structure was tested more than once in an assay, its records may differ in their call. The source made the active and inactive calls. Rule for the calls: active = hit-call score of the fitted dose curve at least 0.9, where 1 is the maximum; inactive = score below 0.9.
Each compound was assayed against X-box-binding protein 1 (Homo sapiens) (UniProt P17861) (assay: ATG_Xbp1_CIS: Attagene CIS-FACTORIAL HepG2 Assay for human X-box Binding Protein 1 (XBP1) (AID 2282972)). Settings: HepG2 XBP1 cis-element reporter, Attagene multiplex; actives raise or lower the signal.
X-box-binding protein 1 (Homo sapiens), sequence (P17861 whole entry, looked up): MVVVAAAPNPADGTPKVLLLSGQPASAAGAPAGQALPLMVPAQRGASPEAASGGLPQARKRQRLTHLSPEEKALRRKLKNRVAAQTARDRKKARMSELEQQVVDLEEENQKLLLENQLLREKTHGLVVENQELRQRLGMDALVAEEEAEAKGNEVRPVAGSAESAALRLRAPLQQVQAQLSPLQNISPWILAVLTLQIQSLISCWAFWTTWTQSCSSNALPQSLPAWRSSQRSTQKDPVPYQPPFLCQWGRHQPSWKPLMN
Experimental: ATG_CIS is a cell-based, multiplexed-readout assay that uses HepG2, a human liver cell line, with measurements taken at 24 hours after chemical dosing in a 24-well plate.ATG_Xbp1_CIS is one of 52 assay component(s) measured or calculated from the ATG_CIS assay. It is designed to make measurements of mRNA induction, a form of inducible reporter, as detected with fluorescence intensity signals by Reverse transcription polymerase chain reaction (RT-PCR) and Capillary electrophoresis technology.Data from the assay component ATG_Xbp1_CIS was analyzed into 1 assay endpoint. This assay endpoint, ATG_Xbp1_CIS, was analyzed with bidirectional fitting relative to DMSO as the negative control and baseline of activity. Using a type of inducible reporter, measures of mRNA for gain or loss-of-signal activity can be used to understand the reporter gene at the transcription factor-level as they relate to the gene XBP1. Furthermore, this assay endpoint can be referred to as a primary readout, because this assay has produced multiple assay endpoints where this one serves a reporter gene function. To generalize the intended target to other relatable targets, this assay endpoint is annotated to the dna binding intended target family, where the subfamily is basic leucine zipper.
Human liver HepG2 cells are transiently transfected with multiple reporter transcription units (MRTUs) in 6-well plates using FuGene 6 reagent (Roche; 3 ml FuGene/1 mg DNA). The MRTU constructs are regulated by a cis-regulating element (promoter). […] A major difference between the CIS and TRANS system is that in CIS activities of endogenous TFs are measured, whereas the TRANS assay evaluates changes in activities of exogenous, chimeric NR-Gal4 proteins. […] At the end of 24 hour incubation, total RNA was isolated using TriZol reagent (Invitrogen). The isolated RNA is then reverse-transcribed using oligo(dT) primer and Mo-MLV reverse transcriptase (Invitrogen) with DNAse I (Ambion) treatment for 30 min. The one-tenth of the produced cDNA was amplified by PCR using Taq DNA polymerase (Invitrogen) and two reporter sequence-specific primers. The PCR products were fluorescently labeled by primer extension with 6-arboxyfluorescein (6-FAM) 5'-labeled reporter sequence-specific primer (2 min at 95 C, 20 s at 68 C and 10 min at 72 C) and these products were digested with 5U of HpaI (New England Biolabs) for 2h at 37 C. The fragments were purified using Qiaquick PCR columns (Qiagen), analyzed on an ABI 3130xL genetic analyzer (Applied Biosystems) with peak positions identified by using a set of X-rhodamine (ROX)-labeled MapMarker1000 molecular weight standards (BioVentures). The raw capillary electrophoresis data was processed using Attagraph software (Attagene).
With `CN(C)CCO` the outcome was “inactive”.
In the case of `N#Cc1ccc(N(CC(N)=O)CC(F)(F)F)cc1C(F)(F)F`, the outcome is reported as “inactive”.
For `CCSC(=O)N(CC)C1CCCCC1`, the outcome was “inactive”.
For `O=C(O)C(F)(F)C(F)(F)C(F)(F)C(F)(F)C(F)(F)F`, the outcome was “inactive”.
`CCNc1nc(NC(C)C)nc(SC)n1` was tested, and the outcome was “inactive”.
In the case of `CCCCCCCCCC[N+](C)(C)CCCCCCCCCC`, the outcome is reported as “inactive”.
In the case of `CC1=C2C[C@H]3[C@@H](CC=C4C[C@@H](O)CC[C@@]43C)[C@@H]2CC[C@]12O[C@@H]1C[C@H](C)CN[C@H]1[C@H]2C`, the outcome is reported as “inactive”.
In the case of `ClC1=C(Cl)[C@]2(Cl)[C@@H]3[C@H]4C[C@H]([C@@H]5O[C@H]45)[C@@H]3[C@@]1(Cl)C2(Cl)Cl`, the outcome is reported as “inactive”.
With `CCC(C)c1cc([N+](=O)[O-])cc([N+](=O)[O-])c1O` (stereo not given) the AC50 was 10.2 µM (active).
`COc1ccc(O)c(C(C)(C)C)c1` was tested, and the AC50 was 100 µM (active).
For `C1CC2OC2CC1C1CO1` (stereo not given), the outcome was “inactive”.
For `O=C(N[C@H]1CN2CCC1CC2)c1cc2ccoc2cn1`, the outcome was “inactive”.
In the case of `O=C(NC(=O)c1c(F)cccc1F)Nc1cc(Cl)c(OC(F)(F)C(F)F)c(Cl)c1`, the outcome is reported as “inactive”.
`Sc1ccccc1` was tested, and the outcome was “inactive”.
`Clc1ccc(C(Cl)(Cl)Cl)cc1` was tested, and the outcome was “inactive”.
For `Oc1c(Cl)c(Cl)c(Cl)c(Cl)c1Cl`, the AC50 was 29.5 µM (active) and 19 µM (active) and 74.2 µM (active).
In the case of `Oc1ccc(C(c2ccc(O)cc2)(C(F)(F)F)C(F)(F)F)cc1`, the outcome is reported as “inactive” and the AC50 is reported as 18.1 µM (active) and 17.3 µM (active) and 17.8 µM (active).
`O=C(O)C(F)(F)C(F)(F)C(F)(F)C(F)(F)C(F)(F)C(F)(F)C(F)(F)C(F)(F)F` was tested, and the outcome was “inactive” and the AC50 was 150 µM (active) and 39.2 µM (active).
In the case of `Nn1cnnc1`, the outcome is reported as “inactive”.
In the case of `C=CC(=O)NCNC(=O)C=C`, the outcome is reported as “inactive”.
With `O=S(=O)(O)C(F)(F)C(F)(F)C(F)(F)C(F)(F)F` the outcome was “inactive”.
For `CCCN(CCC)N=O`, the outcome was “inactive”.
In the case of `Clc1ccc(C(c2ccccc2Cl)C(Cl)(Cl)Cl)cc1` (stereo not given), the outcome is reported as “inactive” and the AC50 is reported as 70.5 µM (active) and 101 µM (active) and 46.4 µM (active).
In the case of `O=NN(c1ccccc1)c1ccccc1`, the outcome is reported as “inactive”.
`CCC(C)(c1ccc(O)cc1)c1ccc(O)cc1` was tested, and the AC50 was 54.8 µM (active) and 52.7 µM (active) and 16.7 µM (active) and the outcome was “inactive”.
In the case of `C[C@]12CCC(=O)C=C1CC[C@@H]1[C@@H]2CC[C@]2(C)C(=O)CC[C@@H]12`, the outcome is reported as “inactive”.
With `Cc1cc(-c2ccc(N)c(C)c2)ccc1N` the outcome was “inactive”.
In the case of `Oc1ccc(Cl)cc1Cl`, the outcome is reported as “inactive”.
For `NS(=O)(=O)C(F)(F)C(F)(F)C(F)(F)C(F)(F)C(F)(F)C(F)(F)C(F)(F)C(F)(F)F`, the AC50 was 41.7 µM (active) and 39.9 µM (active) and 50 µM (active).
With `CN(C)c1nc(=O)n(C2CCCCC2)c(=O)n1C` the outcome was “inactive”.
In the case of `CC(C)(c1ccccc1)c1ccc(O)cc1`, the outcome is reported as “inactive” and the AC50 is reported as 52.7 µM (active) and 52.2 µM (active).
For `CCCCCCCCCc1ccc(O)cc1`, the outcome was “inactive” and the AC50 was 32.8 µM (active).
`CC(c1ccc(O)cc1)(c1ccc(O)cc1)c1ccc(O)cc1` was tested, and the AC50 was 11.1 µM (active).
For `ClC1=C(Cl)[C@]2(Cl)[C@@H]3[C@@H](Cl)[C@H]4O[C@H]4[C@@H]3C1(Cl)C2(Cl)Cl`, the AC50 was 36.5 µM (active).
